# From PubChem BioAssay AID2732 (Emory University Molecular Libraries Screening Center, 2010)
# Among all 220,000 compounds or so, about 8,200 (3.7%) were called active. The sample holds actives, similar compounds and a random draw of the others, so the mix is not that of the screen. A number with no mark means an inactive call.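 Rule for the calls: active = compounds that reduced the stress-induced luciferase reporter signal by more than about 70% of percent inhibition (limit read from the data); inactive = the rest.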
# Experiment: inhibitors of CHOP promoter induction, primary screen, cell-based, unfolded protein response, luciferase reporter (AID 2732);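 note: 0% = tunicamycin plus vehicle and 100% = wells without tunicamycin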
# Conditions: CHO-K1 CHOP-promoter luciferase, tunicamycin-induced, 15-18 h; at 10 µM; active compounds read high
row,Compound,inhibition
1,Cc1cc(N2CCOCC2)nc2ccc(NC(=S)N3CCN(Cc4ccccc4)CC3)cc12,80.6% (active)
2,CC(=O)Nc1nc(C)c(-c2csc(Nc3ccc(S(N)(=O)=O)cc3)n2)s1,18.6%
3,Cc1ncn2cc(-c3ccc(Cl)cc3Cl)[nH]c(=O)c12,13.6%
4,COc1ccc(S(=O)(=O)N(CC(=O)N/N=C/c2ccccc2C(=O)O)c2ccccc2OC)cc1,-10.7%
5,c1ccc(-n2ncc3c(N4CCCC4)ncnc32)cc1,-22.2%
6,O=C1/C(=C/c2ccc3c(c2)OCO3)CCC/C1=C\c1ccc2c(c1)OCO2,10.8%
7,O=c1cc(N2CCCCC2)c(-c2ccccc2)nn1Cc1cccc(F)c1,74.7% (active)
8,CC(=O)NNC(=O)c1csc(Cc2c(Cl)sc3ccc(Cl)cc23)n1,32.1%
9,CCOC(=O)C1=C(C)Nc2nc3ccccc3n2C1c1cccs1 (configuration not stated),18%
10,O=C(Nc1ccc(F)cc1F)N1CCCN(CCOc2ccccc2)CC1,-11%
11,NS(=O)(=O)c1ccc(CNC(=O)c2cnccn2)cc1,-3.79%
12,CCCOc1cc(C)c(S(=O)(=O)n2nnc3ccccc32)cc1C,-25.8%
13,CCCCNC(=O)c1c[nH]c2ccc(S(=O)(=O)Nc3ccc(OCC)cc3)cc2c1=O,100% (active)
14,Cc1ccc(NC(=O)c2c(NC(=O)CCC(=O)O)sc3c2CCCCC3)cc1,5.76%
15,CCCc1ccc(-c2csc(NC(=O)Cc3cccs3)n2)cc1,12.1%
16,CCCCCCCCCCCCC(NC(C)=O)(C(=O)OCC)C(=O)OCC,28.6%
17,COCCN(Cc1cc2cc3c(cc2nc1Cl)OCO3)C(=O)c1cccc(C)c1,27.4%
18,COc1cccc(NC(=O)c2ccc(S(=O)(=O)N(C)C)cc2)c1,-15.2%
19,COc1ccccc1N(C)S(=O)(=O)c1ccc(C(=O)NC2CCCCCC2)cc1,19.2%
20,C/C(=N\Nc1cccc(C(=O)O)c1)c1ccc2c(c1)Nc1ccccc1S2,-2.01%
21,CCOC(=O)NNC(=O)c1ccc(Cl)cc1,-19.9%

row,Compound,inhibition
1,O=C(O)c1cccc(NC(=O)c2cc(-c3cccc(Cl)c3)nc3ccccc23)c1,-25%
2,COc1ccc(OC)c(/C=N/NC(=O)CSc2nnc(C)n2-c2ccccc2)c1,-5.53%
3,COC(=O)/C=C\C(=O)Nc1cccc([N+](=O)[O-])c1,107% (active)
4,Cc1ccc(-n2[nH]c(C)c(/C=N/N3C(=O)c4cccc5cccc(c45)C3=O)c2=O)cc1,36.5%
5,Cc1ccc(Cc2cnc(NC(=O)/C(C#N)=C/c3ccc(-c4cccc([N+](=O)[O-])c4)o3)s2)cc1,93.4% (active)
6,COC(=O)/C=C(\Oc1ccccc1)C1(O)CCCCC1,7.27%
7,Cc1ccc(S(=O)(=O)N2CCN(Cc3cccc(C)c3O)CC2)cc1,83% (active)
8,COc1ccc(COCC(O)CN2CCC(C(N)=O)CC2)cc1 (configuration not stated),-5.79%
9,C=CCNC(=O)CSc1nc2scc(-c3ccco3)c2c(=O)n1CC=C,-19.4%
10,COC(=O)C(C)Sc1nc2c(c(=O)n(C)c(=O)n2C)n1Cc1cccc(C)c1 (configuration not stated),11.8%
11,COc1ccc(-c2cc(C(F)(F)F)nc(SCC(=O)Nc3ccc4c(c3)OCO4)n2)cc1OC,22.4%
12,NC(=O)C1=CN(C2OC(COP(=O)(O)OP(=O)(O)OC[C@H]3O[C@@H](n4cnc5c(N)ncnc54)C(OP(=O)(O)O)[C@H]3O)C(O)C2O)C=CC1 (some centres not stated),-6.4%
13,Cc1ccccc1CSc1nnc(CCCCCNC(=O)OC(C)(C)C)o1,12.7%
14,O=[N+]([O-])c1ccc(N2CCSCC2)cc1O,13.8%
15,S=c1[nH]nc(-c2cc(-c3ccccc3)n[nH]2)n1/N=C/c1c2ccccc2cc2ccccc12,74% (active)
16,O=C(Nc1ccc2c(c1)CCC2)c1cccc(S(=O)(=O)N2CCN(c3ccc(F)cc3)CC2)c1,78.2% (active)
17,C=CCN(CC=C)S(=O)(=O)c1ccc(C(=O)Nc2sc3c(c2C(N)=O)CCCCC3)cc1,41%
18,COc1ccc(-c2csc(NC3OC(=O)c4ccccc43)n2)cc1 (configuration not stated),-118%
19,COc1ccccc1CNC(=O)c1ccc(SC)cc1OC,2.76%
20,CC(/C=C/c1ccccc1)=N\NC(=O)C1CC1(C)c1ccccc1 (configuration not stated),43.4%
21,CCOC(=O)c1sc(C)c2c1NC(C)(c1cccc3ccccc13)NC2=O (configuration not stated),74.8% (active)

row,Compound,inhibition
1,O=C(CCNc1n[nH]c(=O)[nH]c1=O)N/N=C\c1ccc(Br)cc1,-14.4%
2,Cc1nc(SCC(=O)c2ccccc2)c([N+](=O)[O-])[nH]1,7.53%
3,COc1ccccc1NC(=O)CSc1nc2sc(C)c(C)c2c(=O)n1Cc1ccco1,-22.1%
4,CCOC(=O)/C(C#N)=C/c1ccc(OCC(=O)Nc2ccccc2)c(OC)c1,77.3% (active)
5,O=[N+]([O-])c1ccc2nc(-c3ccccn3)[nH]c2c1,-8.07%
6,Cc1cc(N)n(-c2ccc(S(=O)(=O)N3CCCC3)cc2[N+](=O)[O-])n1,7.68%
7,Nc1ccc(N=Nc2ccccc2Cl)c(N)n1,-4.49%
8,CC(CC(=O)Nc1cc(C(F)(F)F)ccc1Cl)c1ccccc1 (configuration not stated),54.4%
9,Cc1ccc2nc(Nc3ncc4c(n3)CC(C)(C)CC4=O)nc(C)c2c1,7.17%
10,CCOC(=O)N1CCN(CC(=O)Nc2cc(C)nn2-c2nc3ccccc3s2)CC1,-20.6%
11,CCCCC(=O)Nc1ccc(C(=O)Nc2cc(C(F)(F)F)ccc2Cl)cc1,94.3% (active)
12,O=C(Nc1nnc(Cc2ccc(Cl)cc2)s1)c1ccncc1,2.85%
13,COc1ccc(/C=C/C(=O)Nc2c(C)nn(C)c2C)cc1COc1ccc(Br)cc1,105% (active)
14,COc1ccc(CNC(=O)CCCn2nc(C)c([N+](=O)[O-])c2C)cc1,11.7%
15,O=C(Nc1ccc(S(=O)(=O)Nc2nccs2)cc1)c1cc(=O)[nH]c2ccccc12,19.9%
16,COCCn1c(=NC(=O)c2ccccc2[N+](=O)[O-])sc2cc(S(C)(=O)=O)ccc21,-7.33%
17,Cc1ccc(-c2csc(SCC(=O)Nc3cc(C)on3)n2)cc1,32.5%
18,Nc1nnc(SCC(=O)NC2CCCc3ccccc32)s1 (configuration not stated),12.6%
19,Cc1cccc(N=C2NC(=O)/C(=C/c3cn(C)c4ccccc34)S2)c1,14%
20,Cc1ccc(Nc2nc(N)nc(CSc3nnc(C)s3)n2)cc1,-43.6%
